Assay results: PubChem BioAssay AID492967 (ICCB-Longwood Screening Facility, Harvard Medical School, 2010)
Values joined by “and” are separate entries in the source; they are usually repeats but may differ in a detail not shown here. Equal values may be shown once. The whole screen tested about 140,000 compounds, of which about 320 (0.23%) were called active. No stated cut-off is given here; in the data, active means z-score mostly below about -2.9 (no sharp cut-off); inactive means mostly above about -1.9. This excerpt belongs to a sample that is enriched for actives. Some structures have more than one record in an assay (separate samples or runs), and their calls can disagree.

test system: CapD gamma-glutamyltranspeptidase (Bacillus anthracis Ames Ancestor); experiment: Bacillus anthracis CapD inhibitors, primary screen, biochemical, fluorescence intensity (AID 492967); conditions: purified CapD enzyme, fluorescence intensity read-out; stronger effect = lower value

| Compound | z-score |
| --- | --- |
| O=C(c1ccc(Cn2c(=S)[nH]c3ccc(Br)cc3c2=O)cc1)N1CCN(C(=O)c2ccco2)CC1 | 0.025 (inactive) |
| CCOc1cccc2cc(C(=O)Nc3ccc(Oc4ccccc4)cc3)c(=O)oc12 | 1.48 (inactive) |
| CCO/C=C1\SC(=S)N(Cc2ccccc2)C1=O | -0.945 (inactive) |
| CC1(C)CC2(CCCN(CC#N)C2)CCS1 (centres undefined) | 0.425 (inactive) |
| Cc1c(Cl)cccc1NC(=O)c1ccc(-n2cccn2)c([N+](=O)[O-])c1 | 2.56 (inactive) |
| O=C(c1ccc(C(F)(F)F)cc1)N1CCC(c2nnc(-c3ccccc3)o2)CC1 | -0.12 (inactive) |
| Nc1c(C(=O)O)noc1C(=O)c1ccccc1 | 2.44 (inactive) |
| CC(C)(C)c1ccc(S(=O)(=O)Nc2ccc3c(c2)N(S(=O)(=O)c2cccc(C(F)(F)F)c2)CC3)cc1 | -0.6 (inactive) |
| CC(=O)Nc1ccc2c(c1)OCCOCCOCCO2 | -0.015 (inactive) |
| Oc1c(Br)cc(Br)cc1C=Nc1ccc(Oc2ccc(Cl)cc2)cc1 | -1.07 (inactive) |
| COc1ccc(C2CC(=O)C3=C(C2)Nc2ccc4ccccc4c2C3c2ccc3c(c2)OCO3)cc1 (centres undefined) | 1.5 (inactive) |
| O=C(CSc1nc2ccc(Br)cc2c(=O)n1-c1ccccc1)NCc1ccco1 | 0.585 (inactive) |
| CC(C)(C)OC(=O)/N=C(\N)N(CCCC(NC(=O)OC(C)(C)C)C(=O)NCc1cccs1)C(=O)OC(C)(C)C (centres undefined) | -0.295 (inactive) |
| CC1CCN(c2nc3nonc3nc2Nc2cccc(Br)c2)CC1 | 0.265 (inactive) |
| COc1cc2c(cc1OC)C(c1ccc(Cl)cc1)NC(=O)C2 (centres undefined) | -0.115 (inactive) |
| CCOC(=O)c1ccc(NC(=O)N2CCC(CN3CCCCCC3)CC2)cc1 | -1.43 (inactive) |
| Cc1cccc(-n2nc3c(c2NC(=O)/C=C\c2ccco2)CSC3)c1C | -4.94 (active) |
| Cc1ccc(C(=O)N/C(=C\c2ccccc2)C(=O)Nc2c(C)n(C)n(-c3ccccc3)c2=O)cc1 | -0.355 (inactive) |
| COC(=O)c1c(NC(=O)c2c(-c3c(Cl)cccc3Cl)noc2C)sc2c1CCCC2 | -0.55 (inactive) |
| Cc1ccc(Oc2cc(Oc3ccc(C)cc3)c3noc4c3c2C(=O)c2ccccc2-4)cc1 | 0.03 (inactive) |
| NC(=S)c1ccc(-c2csnn2)cc1 | -0.465 (inactive) |
| COc1ccc2oc(=O)c(C(=O)NC(C)(C)C)cc2c1 | 13.9 (inactive) |
| CCOc1ccc(CCNC(=O)c2nnc(-c3cccnc3)o2)cc1OCC | 0.25 (inactive) |
| CC(C)(C)C(=O)N(Cc1cccnc1)Cc1ccc(Cl)cc1Cl | -0.865 (inactive) |

| Compound | z-score |
| --- | --- |
| O=C(O)CC(CC(=O)Oc1ccccc1N1CCCC1)c1ccccc1 (centres undefined) | -0.435 (inactive) |
| C=CCN1CCN(C(=O)C2CC2)CC1 | 0.655 (inactive) |
| CC(C)CCOc1ccc(C(=O)C(C)C)cc1 | 0.445 (inactive) |
| O=C1NC(=S)N/C1=C\c1c(F)cccc1Cl | -4.06 (active) |
| CN1C(=O)C(=Cc2cn(CC(=O)NCc3ccco3)c3ccccc23)C(=O)N(C)C1=O | -0.57 (inactive) |
| CCOC(=O)C1=NN(C(=O)CCc2ccccc2)C(O)(c2ccc(Cl)cc2)C1 (centres undefined) | -1.38 (inactive) |
| Cc1ccccc1Cn1c(CCNC(=O)C(C)(C)C)nc2ccccc21 | -0.49 (inactive) |
| COc1cc(NC(=O)c2cc(N(C)C)nc(N(C)C)n2)cc(OC)c1 | 4.64 (inactive) |
| CCCNC(=O)Nc1ccc2snnc2c1 | 26.7 (inactive) |
| COc1ccc(OC)c(-n2c(=S)[nH]c3cc(C(=O)Nc4ccc(OC)c(OC)c4)ccc3c2=O)c1 | -1.08 (inactive) |
| C=CCOC(=O)c1cc(-c2ccc(/C=C3/NC(=S)NC3=O)o2)ccc1Cl | 0.96 (inactive) |
| O=C(C1CCN(S(=O)(=O)c2ccc3[nH]c4c(c3c2)CCCCC4)CC1)N1CCCC1 | -0.165 (inactive) |
| O=C(O)c1cc2cccnc2nc1C(F)(F)F | -0.285 (inactive) |
| CCN(c1ccccc1)S(=O)(=O)c1cc2c(cc1C)n(C)c(=O)c(=O)n2C | 4.49 (inactive) |
| CCOC(=O)N/N=C1/c2ccccc2C2(O)NC(=O)NC12O (centres undefined) | 0.15 (inactive) |
| COc1ccc(C2Nc3ccccc3C(=O)N2c2ccccc2)cc1CSc1nc2ccccc2s1 (centres undefined) | 34.5 (inactive) |
| CC(Oc1ccc(OC(C)C(=O)/C=C/N(C)C)cc1)C(=O)/C=C/N(C)C (centres undefined) | -1.18 (inactive) |
| COc1cc(C(=O)Nc2c3c(nn2-c2cccc(C)c2C)CS(=O)(=O)C3)cc(OC)c1OC | 0.345 (inactive) |
| O=c1[nH][nH]c(=O)c2c(N=Cc3c[nH]c4ccccc34)cccc12 | 57.4 (inactive) |
| C=C1Cn2c(nnc2-c2ccc(Br)cc2)S1 | 0.32 (inactive) |
| CC1=C(C(=O)OCCc2ccccc2)C(c2ccccc2C(F)(F)F)NC(=O)N1C (centres undefined) | -0.495 (inactive) |
| COC(=O)c1c(NC(=O)Cn2nc([N+](=O)[O-])c(Br)c2C)sc2c1CCC(C)C2 (centres undefined) | -0.48 (inactive) |
| CC1(C)CC(=O)C(=Cc2c[nH]c3ccccc23)C(=O)C1 | -4.71 (active) |
| CC12CCC(C(=O)O)(CC1=O)C2(C)C (centres undefined) | -0.19 (inactive) |

| Compound | z-score |
| --- | --- |
| COc1ccc(C(Nc2ncnc3c2ncn3C2CC=C(CO)CC2)(c2ccccc2)c2ccccc2)cc1 (centres undefined) | -0.275 (inactive) |
| O=C1CC(c2c(Cl)cccc2Cl)c2ccc3ccccc3c2N1 (centres undefined) | 0 (inactive) |
| COc1ccc2oc(=O)c(C(=O)O)cc2c1 | 31.1 (inactive) |
| C=CCNC(=S)Nc1ccn(Cc2ccccc2C)n1 | -0.535 (inactive) |
| CC1CCN(CC(=O)N2c3ccccc3C(C)(c3ccccc3)CC2(C)C)CC1 (centres undefined) | 0.18 (inactive) |
| O=C1CCc2ccccc2CN1 | 0.13 (inactive) |
| COc1ccc([N+](=O)[O-])cc1/C=C1\C(=O)NC(=O)N(c2ccc(Cl)cc2)C1=O | -0.64 (inactive) |
| CC(C)(C)c1ccc(OCCCn2c(=O)sc3ccccc32)cc1 | 0.35 (inactive) |
| COc1ccc(CCNC(=O)c2cn(C)c(=O)c3cc(OC)c(OC)cc23)cc1OC | 1.5 (inactive) |
| CN(c1ncnc2c1nc1n2CCCCC1)C1CCCCC1 | 0.88 (inactive) |
| CCN1C(=O)/C(=C2/Sc3ccccc3N2CCCS(=O)(=O)O)SC1=S | -3.94 (active) |
| FC(F)(F)C1=CC=NCCN1 | -4.38 (active) |
| COc1ccc(CCNC(=O)CCC(=O)Nc2nc(-c3cc4ccccc4oc3=O)cs2)cc1OC | 0.27 (inactive) |
| O=C(c1ccco1)N1CCN(Cc2cccc(C(F)(F)F)c2)CC1 | 0.64 (inactive) |
| Cc1ccc(N2CCN(c3ccccc3)CC2)nn1 | -0.315 (inactive) |
| COc1ccc(CSc2nc(N)nc(-c3cccs3)c2C#N)cc1 | 3.26 (inactive) |
| CC(C)C(=O)N=c1scc(-c2ccccc2)n1-c1ccccc1Cl | 0.04 (inactive) |
| OC(CSCc1ccc(Cl)cc1)(c1ccccc1)c1ccccc1 | -0.53 (inactive) |
| CCC(C)c1ccc(N2C(=O)C=CC2=O)cc1 (centres undefined) | -0.045 (inactive) |
| Nc1[nH]c(=S)sc1C(=O)Nc1nccs1 | -5.56 (active) |
| CC(C)Oc1ccccc1C(N)=O | -0.285 (inactive) |
| CC1(C)OCC([C@H]2O[C@@H]3OC(C)(C)OC3C2OC(=O)Nc2ccc(Cc3ccc(NC(=O)OC4C5OC(C)(C)O[C@H]5O[C@@H]4C4COC(C)(C)O4)cc3)cc2)O1 (some centres undefined) | -0.275 (inactive) |
| CCCCc1ccc2nc(N)sc2c1 | -0.715 (inactive) |
| O=C(CN1C(=O)CC(c2ccccc2)Sc2ccccc21)NCc1ccccc1 (centres undefined) | -0.28 (inactive) |

| Compound | z-score |
| --- | --- |
| CCN(CC)C(=O)Cn1ncc2c3ccccc3n(Cc3ccccc3)c2c1=O | 2.73 (inactive) |
| CCCCCNC(=O)c1ccc2c(c1)[nH]c(=S)n1c3ccccc3nc21 | -0.3 (inactive) |
| COc1ccc(/C=C/C(=O)N2CCN(C(c3ccccc3)c3ccccc3)CC2)cc1OC | 4.64 (inactive) |
| CCOc1cc(/C=C2\SC(=S)N(c3c(C)n(C)n(-c4ccccc4)c3=O)C2=O)ccc1O | -1.1 (inactive) |
| O=[N+]([O-])c1ccc(-c2ccc(-c3[nH]c(-c4cccc([N+](=O)[O-])c4)nc3-c3ccccc3)cc2)cc1 | 0.025 (inactive) |
| COCCNC(=O)c1ccc(Cn2c(SCC(=O)NCC3CCCO3)nc3ccc(Br)cc3c2=O)cc1 (centres undefined) | -0.085 (inactive) |
| C=CCn1c(=S)sc2c(SCC(=O)N3CCc4ccccc43)ncnc21 | 1.31 (inactive) |
| CCOC(=O)c1cc(C#N)c(C)nc1N1CCN(C(=O)OCCN2CCN(Cc3cc4c(cc3Cl)OCO4)CC2)CC1 | -0.455 (inactive) |
| Cc1ccc2nc(N3CC(=O)N(CCc4ccccc4)C(=O)C3)c3nncn3c2c1 | -0.125 (inactive) |
| CCOC(=O)C1=CN(Cc2ccc(OC)cc2)C=C(C(=O)OCC)C1c1cc(Br)c(OCC)c(OC)c1 | 22.1 (inactive) |
| O=C(CC(NCc1ccco1)C(=O)O)Nc1cccc(C(F)(F)F)c1 (centres undefined) | -0.155 (inactive) |
| CCOc1ncccc1C(=O)Nc1cccc(C(F)(F)F)c1 | -0.145 (inactive) |
| CC(NC(=O)Cn1nc(-c2ccc(Cl)cc2)c2ccccc2c1=O)c1ccccc1 (centres undefined) | -0.405 (inactive) |
| Cc1cc2c(cc1C)CSC(c1cc(Cl)cc(Cl)c1O)SC2 | -0.005 (inactive) and -0.385 (inactive) |
| Nc1ccc2c(c1)C/C(=C\c1ccco1)C2=O | -3.17 (inactive) |
| Cc1c(NS(=O)(=O)c2ccc3c(c2)C(=O)c2ccccc2C3=O)c(=O)n(-c2ccccc2)n1C | -0.465 (inactive) |
| Cc1c(NC(=O)c2cccnc2)c(=O)n(-c2ccccc2)n1C | -0.255 (inactive) and -5.24 (active) |
| O=C(O)c1cc2c(s1)CS(=O)(=O)C2 | -3.92 (active) |
| COc1ccccc1C1CCN(C(=O)c2ccccc2C(F)(F)F)CC1 | 0.315 (inactive) |
| CC1=NN(c2ccccc2)C(=O)CC1 | 0.205 (inactive) |
| CC(C)C(=O)Nc1c2c(nn1-c1ccccc1)CSC2 | 0.225 (inactive) |
| Clc1ccc(C2N=C(c3cnccn3)NN2)cc1 (centres undefined) | -0.935 (inactive) |
